# LGR2 antag: inhibitors of bursicon-induced Drosophila LGR2 receptor cAMP signaling; HEK293 LGR2, CRE-luciferase, bursicon-stimulated, 4 h; inhibition, % at 9.99 µM; 380,000 tested, 0.35% active; AID 720647;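 active = drop in luminescence signal, shown as inhibition above about 50% in the replicate tests, limit read from the data, passing the limit was not always enough; inconclusive = probably only some replicates passing the limit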;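 note: agonist challenge used bursicon conditioned medium at about half maximal strength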
# EBV LMP1 NFkB: Epstein-Barr LMP1 NF-kappaB reporter inhibition; inhibition, % at 12.5 µM; LMP1-induced NF-kappaB luciferase reporter cells, luminescence; AID 504558; 350,000 tested, 0.69% active; in the data active = inhibition above about 41%; inconclusive = no clear call, values can overlap the other calls
# EWS-Fli block: EWS/Fli transcriptional activity inhibition; AID 651661; A673 NR0B1-luciferase reporter, viability-normalised; 350,000 tested, 0.67% active; inhibition, % at 12.6 µM;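 active = mean inhibition of at least 50% after viability correction, with every replicate also passing that limit; inconclusive = mean reaches 50% but only one of two replicates passes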;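 note: firefly luciferase signal divided by Alamar Blue viability fluorescence both relative to DMSO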
# TROY signal inh: inhibitors of TROY-dependent NF-kB signaling; Q293 LMP1-TROYcd NF-kB luciferase reporter, 4 h; inhibition, % at 10 µM; 360,000 tested, 0.98% active;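 active = compounds whose plate-normalised and pattern-corrected inhibition of the luciferase reporter signal at the single screening dose is 50% or more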
# PAX8 inh HTS: PAX8 transcriptional activity inhibition; RMG-I TPO-luciferase reporter, SteadyGlo, 24 h; inhibition, % at 12.6 µM; 360,000 tested, 1.2% active; AID 652154;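 active = mean replicate inhibition at least 60% with every replicate also reaching 60%; inconclusive = only one of the two criteria is met; inactive = mean below 60% and not all replicates reaching 60%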;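 note: luciferase light reporting Pax8 driven TPO promoter activity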
# TWEAK Fn14 block: TWEAK-Fn14 signaling inhibition | TWEAK-stimulated Fn14 reporter cells, luciferase luminescence, 8 h | inhibition, % at 10 µM | 360,000 tested, 2% active; in the data active = inhibition above about 50%
# A number is an active result; - = inactive; ? = inconclusive; . = no result given; ! = not active in a repeat. An excerpt weighted towards active compounds, which were near 3.1% of everything screened.
SMILES,LGR2 antag,EBV LMP1 NFkB,EWS-Fli block,TROY signal inh,PAX8 inh HTS,TWEAK Fn14 block
C[C@@H]1CN([C@@H](C)CO)C(=O)c2cc(C#Cc3ccc(F)cc3)cnc2O[C@@H]1CN(C)C,-,.,-,.,.,.
CC(=O)N1[C@H](CO)[C@@H]2c3ccccc3N(S(=O)(=O)c3ccc(F)cc3)C[C@@H]21,-,.,-,.,-,.
CC(CC(=O)N1CCN(c2cccc(Cl)c2)CC1)S(=O)(=O)c1ccc2c(c1)NC(=O)CO2 (stereo unspecified),-,-,.,-,-,58.6
C[C@@H]1CN([C@@H](C)CO)C(=O)c2cccc(NC(=O)Nc3ccccc3)c2O[C@@H]1CN(C)Cc1ccc(C(=O)Nc2ccccc2N)cc1,-,.,-,.,68,.
COc1ccc(S(=O)(=O)N(C)C[C@@H]2OCCCC[C@H](C)Oc3ccc(NS(=O)(=O)c4ccc(C)cc4)cc3C(=O)N([C@H](C)CO)C[C@H]2C)cc1,-,.,-,.,-,.
COc1ccc2c3c(n(C)c2c1)[C@@H](CO)N(Cc1ccccc1)CC31CCN(C(=O)C2CC2)CC1,-,.,-,.,.,.
Cc1nc2ccccc2n1CC(O)COc1ccccc1Cl (stereo unspecified),-,-,-,-,-,53.7
CC(=O)Nc1cccc(-c2ccnc3c2CC(C)(C(=O)NCc2cccs2)O3)c1 (stereo unspecified),-,.,60,-,-,-
C#CCN(C[C@@H]1[C@@H](OC(=O)NCc2ccc(OC)c(OC)c2)[C@@H](OC(=O)NCc2ccc(OC)c(OC)c2)Cn2c(=O)n(CCCCCC)c(=O)n21)S(=O)(=O)c1ccc(C)cc1,-,-,-,-,-,-
COc1ccc(NCC(O)COc2ccc(C(C)(C)C)cc2)cc1 (stereo unspecified),-,43,-,-,-,-
CC(C)(C)OC(=O)NCc1ccc(CNC(=O)c2nc[nH]c2C(=O)NCc2ccccc2)cc1,-,-,-,-,-,-
CC(C)NC(=O)Nc1ccc2c(c1)C(=O)N([C@H](C)CO)C[C@@H](C)[C@@H](CN(C)S(=O)(=O)c1ccc(Cl)cc1)OCCCC[C@@H](C)O2,-,.,-,.,-,.
Cc1ccc(C(=O)NCCc2ccccc2)cc1,.,57,.,67,.,97
COc1ccc(N(CC(=O)Nc2ccc3c(c2)OCO3)S(C)(=O)=O)c(OC)c1,.,-,.,-,-,-
COCC(=O)N[C@@H]1CC[C@H](CC(=O)NCc2ccc(Cl)cc2)O[C@H]1CO,-,.,-,.,-,.
COc1cc(C(=O)N/N=C/c2ccc(OC(=O)c3cccc(C)c3)cc2)ccc1O,-,-,-,51.3,.,-
CO[C@H]1CN(C)C(=O)c2ccc(NC(=O)Nc3c(C)noc3C)cc2OC[C@@H](C)NC[C@@H]1C,-,.,-,.,-,.
Oc1ccc(Nc2nc3ccccc3nc2Nc2ccc(O)cc2)cc1,.,-,.,-,.,76.1
CC1CC(C)CN(c2ncnc3c2cnn3C)C1 (stereo unspecified),-,-,-,-,-,-
COc1ccc(-c2nc(NC(=O)C3CC(=O)N(c4ccc5c(c4)OCCO5)C3)sc2C)cc1 (stereo unspecified),-,-,-,-,-,82
OC[C@H]1[C@H](c2ccc(C#Cc3ccccc3)cc2)[C@@H]2CN(CC3CCOCC3)CCCCN12,-,.,-,.,-,.
O=C(C[C@H]1C[C@@H]2c3cc(NC(=O)CC4CC4)ccc3O[C@@H]2[C@H](CO)O1)NCCN1CCCCC1,-,.,-,.,-,.
Cc1ccc(S(=O)(=O)N(C)C[C@@H]2Oc3ncc(-c4ccccc4)cc3C(=O)N([C@H](C)CO)C[C@@H]2C)cc1,-,.,-,.,.,.
CO[C@H]1CN(C)C(=O)c2cc(NC(=O)C3CCC3)ccc2OC[C@@H](C)N(C(=O)CN(C)C)C[C@@H]1C,-,.,-,.,-,.
O=C(NC1CCCCC1)NC1CC2CCC(C1)N2Cc1nnnn1Cc1ccc2c(c1)OCO2 (stereo unspecified),.,-,.,.,.,87
SMILES,LGR2 antag,EBV LMP1 NFkB,EWS-Fli block,TROY signal inh,PAX8 inh HTS,TWEAK Fn14 block
O=C(CSc1ncccc1-c1nc2ccccc2[nH]1)N1CCN(c2ccccc2F)CC1,.,-,.,57,.,71
Cc1cc(Nc2cc(Cl)nc(Sc3ccc(NC(=O)C4CC4)cc3)n2)n[nH]1,-,-,-,-,75,-
CN(C)C(=O)c1cccc(-c2ccc(C3[C@@H]4CN(C(=O)c5ccccn5)C[C@H]3N4)cc2)c1 (stereo partly specified),-,.,58!,.,-,.
COc1ccc(-n2cc(CNCC3CCOCC3)c(-c3cccc(F)c3)n2)cc1,-,-,-,-,-,84.3
COc1ccc(/C=C/c2cc(C(=O)O)c3ccccc3n2)cc1,-,80,70,-,-,77
CCOC(=O)c1ccc(-c2ccc(/C=N/NC(=O)CN(c3ccccc3Br)S(C)(=O)=O)o2)cc1,-,-,-,-,-,67.2
CO[C@H]1CN(C)C(=O)c2cc(NC(=O)c3nc4ccccc4s3)ccc2OC[C@@H](C)NC[C@@H]1C,-,.,54,.,-,.
NC(=N\N=Cc1ccco1)/C(N)=N/N=Cc1ccco1,-,-,-,-,-,72
CC(C)c1nc(=S)n(-c2ccccc2)[nH]1,.,-,.,67.7,.,-
CC(=O)N1CCOc2ccc(S(=O)(=O)Nc3ccc(Cl)cn3)cc21,-,-,-,54,-,-
CC(OC(=O)c1ccccc1Oc1ccccc1)C(=O)NC1CC1 (stereo unspecified),-,-,-,59,-,-
Cc1ccccc1OCC(=O)N/N=C/c1cccc(Oc2ccc([N+](=O)[O-])cc2[N+](=O)[O-])c1,-,-,.,-,-,63
COc1ccc2cc(CCOC3CCCCO3)ncc2c1 (stereo unspecified),-,-,-,-,-,60
Cc1cc(C(=O)COC(=O)c2cc(O)c3ccccc3c2O)c(C)n1CC1CCCO1 (stereo unspecified),.,-,.,-,.,79
Cc1ccc(C(=O)Nc2ccccc2C(=O)O)cc1S(=O)(=O)NCc1ccccc1,-,-,-,-,-,-
c1ccc(CSc2nnc(-c3ccco3)o2)cc1,-,-,-,-,-,-
CC(=O)N(Cc1ccc(F)cc1)C1=C(NCc2ccccc2)C(=O)c2ccccc2C1=O,.,53.2,.,-,.,50.7
O=C(Nc1cc(F)ccc1F)N1CCCCN2[C@H](CO)[C@H](c3ccc(-c4cncnc4)cc3)[C@H]2C1,-,.,.,.,-,.
CCc1ccc(-c2nc(CSCC(=O)NCc3ccco3)c(C)o2)cc1,-,-,84,-,64,65

# High-throughput results as filed in PubChem BioAssay.
